“And” between values parts separate entries of the source, which are not always exact repeats. Identical values can stand only once. Inconclusive results are not listed. The source made the active and inactive calls. Unless noted, calls follow the shape of the dose curve; as a rule, active = well fitted curve in the direction sought with a large enough effect in the repeat runs; inconclusive = weak or mixed curves; inactive = no such curve, though single readings can be large; an effect the other way counts as inactive or inconclusive.
How the values were obtained:
[1] = qHTS assay for small molecule agonists of the p53 signaling pathway - cell viability (AID 651633; calls by dose curve; also: nearly all actives have a fitted effect of over 30% in size; also: potency is read from the fitted curve at half-maximal effect)
Method in brief: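 p53RE-bla cells, seeded at 4,000 per well and rested 5 h at 37 C/5% CO2, received compounds in DMSO for 16 h at 37 C. CellTiter-Glo was then added, and luminescence was read after 30 min at room temperature to gauge cytotoxicity.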

[2] = qHTS assay for small molecules that induce genotoxicity in human embryonic kidney cells expressing luciferase-tagged ATAD5 - cell viability (AID 651634; calls by dose curve; also: nearly all actives have a fitted effect of over 25% in size; also: potency is read from the fitted curve at half-maximal effect)
Method in brief: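 Cytotoxicity counterscreen in HEK293T cells bearing an ATAD5-luciferase reporter: live-cell protease activity measured by CellTiter-Fluor fluorescence after 15.5 hr compound exposure.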

[3] = qHTS assay to test for compound auto fluorescence at 460 nm (blue) in HEK293 cells (AID 720678)
Method in brief: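 Cells were seeded and left to adhere for 4-5 hr at 37C. Compounds were then pin-transferred. After an overnight incubation at 37C under 5% CO2, intrinsic fluorescence at 405/460 nm was measured and referenced to triamterene.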

[4] = qHTS assay to test for compound auto fluorescence at 590 nm (red) in HEK293 cells (AID 720679)
Method in brief: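 Each well held 2,000 HEK293 cells in medium containing 10% dialyzed FBS. Following 4-5 hr attachment at 37C, 23 nL test compound or DMSO was added; plates sat overnight, and red fluorescence (540/590nm) was recorded.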

[5] = qHTS assay to test for compound auto fluorescence at 460 nm (blue) in HEK293 cell free culture (AID 720681)
Method in brief: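 Test compounds were pinned into cell-free culture medium (DMEM with 10% FBS) and fluorescence was read directly at Ex/Em 405/460 nm. Signals were expressed as fluorescence equivalents of triamterene, with DMSO vehicle as control.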

[6] = qHTS assay to test for compound auto fluorescence at 590 nm (red) in HEK293 cell free culture (AID 720683)
Method in brief: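 Tox21 10K library compounds were pinned into cell-free DMEM with 10% FBS and fluorescence was read at excitation 540 nm. Activity is expressed as Rose Bengal sodium equivalency.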

[7] = qHTS assay to test for compound auto fluorescence at 460 nm (blue) in HepG2 cell free culture (AID 720685)
Method in brief: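 Compound (23 nL) or DMSO pinned into cell-free MEM with 10% FBS; blue fluorescence read at 405/460 nm excitation/emission, expressed as auto-fluorescence equivalency to triamterene.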

[8] = qHTS assay to test for compound auto fluorescence at 535 nm (green) in HepG2 cell free culture (AID 720686)
[9] = qHTS assay to identify small molecule antagonists of the glucocorticoid receptor (GR) signaling pathway - cell viability counter screen (AID 720693); also: nearly all actives have a fitted effect of over 55% in size; also: potency is read from the fitted curve at half-maximal effect
[10] = qHTS assay to identify small molecule antagonists of the androgen receptor (AR) signaling pathway - cell viability counter screen (AID 743033; also: nearly all actives have a fitted effect of over 45% in size; also: potency is read from the fitted curve at half-maximal effect)
[11] = qHTS assay to identify small molecule antagonists of the androgen receptor (AR) signaling pathway using the MDA cell line - cell viability counter screen (AID 743041; also: nearly all actives have a fitted effect of over 45% in size; also: potency is read from the fitted curve at half-maximal effect)
Method in brief: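 Viability counter screen run alongside the AR antagonist reporter: cells seeded 5 h before compound, R1881 added, 16 h incubation at 37C without CO2, fluorescent CellTiter-Fluor signal quantified.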

[12] = qHTS assay to identify small molecule antagonists of the thyroid receptor (TR) signaling pathway (AID 743065); also: nearly all actives have a fitted effect of over 55% in size; also: potency is read from the fitted curve at half-maximal effect
Method in brief: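 GH3.TRE-Luc rat pituitary cells carrying two TR response elements driving luciferase were plated for 4 h, given compound plus 1 nM T3 (final), and incubated 23.5 h at 37 C. ONE-Glo luminescence measured reporter inhibition; CellTiter-Fluor fluorescence tracked cytotoxicity.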

[13] = system: thyroid hormone receptor (rat, GH3 cells); assay: qHTS assay to identify small molecule agonists of the thyroid receptor (TR) signaling pathway (AID 743066; calls by dose curve)
[14] = qHTS assay to identify small molecule antagonists of the estrogen receptor alpha (ER-alpha) signaling pathway - cell viability counter screen (AID 743074; calls by dose curve;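 also: HEK293 cells carrying ER-alpha-UAS-bla reporter stimulated with 17beta-estradiol; nearly all actives have a fitted effect of over 45% in size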; also: potency is read from the fitted curve at half-maximal effect)
[15] = qHTS assay to identify small molecule antagonists of the estrogen receptor alpha (ER-alpha) signaling pathway using the BG1 cell line - cell viability counter screen (AID 743081);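 also: compound given together with 17beta-estradiol as the ER stimulus; series mostly up to about 70 µM; nearly all actives have a fitted effect of over 45% in size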
Aromatase (Homo sapiens) = Aromatase (Homo sapiens) (UniProt P11511); assay: qHTS assay to identify aromatase inhibitors (AID 743083); also: nearly all actives have a fitted effect of over 55% in size; also: potency is read from the fitted curve at half-maximal effect
[16] = qHTS assay to identify aromatase inhibitors - cell viability counter screen (AID 743084);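 also: cells stimulated with testosterone during compound exposure; nearly all actives have a fitted effect of over 55% in size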; also: potency is read from the fitted curve at half-maximal effect
[17] = qHTS assay to identify small molecule that activate the aryl hydrocarbon receptor (AhR) signaling pathway - cell viability counter screen (AID 743086); also: nearly all actives have a fitted effect of over 45% in size; also: potency is read from the fitted curve at half-maximal effect
Method in brief: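 HepG2-AhR-luc (HG2L7.5c1) cells, 4000/well, were preincubated 5 h at 37C, exposed to compound in qHTS format for 24 hr at 37C, then given CellTiter-Fluor for 30 min; viability was read as fluorescence in the reporter wells.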

[18] = qHTS assay to identify small molecule phospholipidosis (PLD) inducers (AID 1259344; active = well fitted curve in the direction sought with a large enough effect; an effect the other way counts as inactive or inconclusive)
Method in brief: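 HepG2 cells grown on collagen I take up LipidTOX Red while exposed to compound for 24 h; after fixation they are imaged at 20x and pit metrics are extracted.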

[19] = target: Nuclear receptor subfamily 1 group I member 2 (Rattus norvegicus) (UniProt Q9R1A7); assay: Rat pregnane X receptor (rPXR) activation by small molecules, qHTS assay (AID 1346983); settings: rPXR luciferase reporter cells, One-Glo luminescence, 24 h; max activation: active compounds read high; also: nearly all actives have a fitted effect of over 20% in size
Method in brief: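 Cell-based rPXR luciferase reporter assay, 2,000 cells per well, rested 5hr at 37 C before compound addition in DMSO, then 24 hr at 37 C. One-Glo reagent was added and luminescence read after 30 min at room temperature.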
% is scaled to controls: 0 for no effect and ±100 for the full control effect.

Sequence of Nuclear receptor subfamily 1 group I member 2 (Rattus norvegicus) (Q9R1A7 whole entry, looked up): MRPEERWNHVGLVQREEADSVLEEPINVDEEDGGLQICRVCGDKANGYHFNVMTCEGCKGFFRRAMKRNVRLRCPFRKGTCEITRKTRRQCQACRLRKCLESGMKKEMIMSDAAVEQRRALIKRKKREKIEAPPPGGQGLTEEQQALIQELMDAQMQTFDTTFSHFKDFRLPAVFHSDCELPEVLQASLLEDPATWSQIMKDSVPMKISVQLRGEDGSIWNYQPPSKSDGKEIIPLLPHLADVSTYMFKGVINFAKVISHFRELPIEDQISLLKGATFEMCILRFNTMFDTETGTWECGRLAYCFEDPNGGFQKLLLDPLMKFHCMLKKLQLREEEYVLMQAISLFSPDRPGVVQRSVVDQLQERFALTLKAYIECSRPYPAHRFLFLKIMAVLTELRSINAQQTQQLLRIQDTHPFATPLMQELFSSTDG
Sequence of Aromatase (Homo sapiens) (P11511 whole entry, looked up): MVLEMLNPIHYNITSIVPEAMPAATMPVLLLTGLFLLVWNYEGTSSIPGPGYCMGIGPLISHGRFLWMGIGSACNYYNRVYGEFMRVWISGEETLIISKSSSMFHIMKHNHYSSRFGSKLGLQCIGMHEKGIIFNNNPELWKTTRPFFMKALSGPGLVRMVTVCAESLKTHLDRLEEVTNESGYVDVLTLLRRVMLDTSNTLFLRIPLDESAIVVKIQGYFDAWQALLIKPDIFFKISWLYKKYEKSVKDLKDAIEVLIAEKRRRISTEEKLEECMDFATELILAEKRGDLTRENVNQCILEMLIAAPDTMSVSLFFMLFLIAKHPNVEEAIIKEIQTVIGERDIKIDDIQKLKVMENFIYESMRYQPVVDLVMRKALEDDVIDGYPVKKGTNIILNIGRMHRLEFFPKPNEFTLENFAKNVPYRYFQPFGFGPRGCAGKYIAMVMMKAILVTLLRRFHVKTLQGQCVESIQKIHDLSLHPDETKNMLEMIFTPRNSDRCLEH

Clc1ccc2c(c1)C(c1ccccc1)=NCc1nncn1-2
inactive: Potency [1] | Potency [2] | Potency [3] | outcome [4] | Potency [5] | outcome [6] | Potency [7] | Potency [8] | Potency [9] | Potency [10] | Potency [11] | Potency [12] | Potency [13] | Potency [14] | Potency [15] | Potency (Aromatase (Homo sapiens)) | Potency [16] | Potency [17] | Potency [18] | max activation [19] -10.5%

C[N+]1([O-])[C@@H]2CC[C@H]1CC(OC(=O)C(CO)c1ccccc1)C2 (some centres not stated)
inactive: Potency [1] | Potency [2] | Potency [3] | outcome [4] | Potency [5] | outcome [6] | Potency [7] | Potency [8] | Potency [9] | Potency [10] | Potency [11] | Potency [14] | Potency [15] | Potency (Aromatase (Homo sapiens)) | Potency [16] | Potency [17] | Potency [18] | max activation [19] -0.187% and -0.592%

Cc1nnc2n1-c1ccc(Cl)cc1C(c1ccccc1Cl)=NC2
inactive: Potency [1] | Potency [3] | outcome [4] | Potency [5] | outcome [6] | Potency [7] | Potency [8] | Potency [9] | Potency [10] | Potency [11] | Potency [12] | Potency [13] | Potency [14] | Potency [15] | Potency (Aromatase (Homo sapiens)) | Potency [16] | Potency [17] | Potency [18] | max activation [19] 3.04%

CC(=O)OCC(=O)[C@H]1CC[C@H]2[C@@H]3CC[C@H]4C[C@H](O)CC[C@]4(C)[C@H]3C(=O)C[C@]12C
inactive: Potency [1] | Potency [2] | Potency [3] | outcome [4] | Potency [5] | outcome [6] | Potency [7] | Potency [8] | Potency [9] | Potency [10] | Potency [11] | Potency [12] | Potency [13] | Potency [14] | Potency [15] | Potency (Aromatase (Homo sapiens)) | Potency [16] | Potency [17] | Potency [18] | max activation [19] -0.613%

O=S(=O)(O)c1cc(O)ccc1O
inactive: Potency [1] | Potency [2] | Potency [3] | outcome [4] | Potency [5] | outcome [6] | Potency [7] | Potency [8] | Potency [9] | Potency [10] | Potency [11] | Potency [12] | Potency [13] | Potency [14] | Potency [15] | Potency [17] | Potency [18]

O=C1CCO1
inactive: Potency [1] | Potency [2] | Potency [3] | outcome [4] | Potency [5] | outcome [6] | Potency [7] | Potency [8] | Potency [9] | Potency [10] | Potency [11] | Potency [12] | Potency [13] | Potency [15] | Potency (Aromatase (Homo sapiens)) | Potency [16] | Potency [17] | Potency [18] | max activation [19] -0.633%

CC(C)CCC(=O)O[C@H]1CC[C@H]2[C@@H]3CCC4=CC(=O)CC[C@]4(C)[C@H]3CC[C@]12C
active: Potency [12] 29.8 µM
inactive: Potency [2] | Potency [3] | outcome [4] | Potency [5] | outcome [6] | Potency [7] | Potency [8] | Potency [10] | Potency [11] | Potency [13] | Potency [14] | Potency [15] | Potency (Aromatase (Homo sapiens)) | Potency [16] | Potency [17] | Potency [18] | max activation [19] 2.99%

CN(C)CCCCCCN(C)C
inactive: Potency [1] | Potency [2] | Potency [3] | outcome [4] | Potency [5] | outcome [6] | Potency [7] | Potency [8] | Potency [9] | Potency [10] | Potency [11] | Potency [12] | Potency [13] | Potency [14] | Potency [15] | Potency (Aromatase (Homo sapiens)) | Potency [16] | Potency [17]

CCC(=O)O[C@]1(c2ccccc2)CCN(C)C[C@H]1C
inactive: Potency [1] | Potency [2] | Potency [3] | outcome [4] | Potency [5] | outcome [6] | Potency [7] | Potency [8] | Potency [9] | Potency [10] | Potency [11] | Potency [12] | Potency [13] | Potency [14] | Potency [15] | Potency (Aromatase (Homo sapiens)) | Potency [16] | Potency [17] | Potency [18] | max activation [19] -0.104%

c1ccccc1
inactive: Potency [1] | Potency [2] | Potency [3] | outcome [4] | Potency [5] | outcome [6] | Potency [7] | Potency [8] | Potency [9] | Potency [10] | Potency [11] | Potency [12] | Potency [13] | Potency [14] | Potency [15] | Potency (Aromatase (Homo sapiens)) | Potency [16] | Potency [17]

C[C@H]1CC[C@]2(NC1)O[C@H]1C[C@H]3[C@@H]4CC[C@H]5C[C@@H](O[C@@H]6O[C@H](CO)[C@H](O[C@@H]7O[C@H](CO)[C@@H](O)[C@H](O[C@@H]8OC[C@@H](O)[C@H](O)[C@H]8O)[C@H]7O[C@@H]7O[C@H](CO)[C@@H](O)[C@H](O)[C@H]7O)[C@H](O)[C@H]6O)CC[C@]5(C)[C@H]4CC[C@]3(C)[C@H]1[C@@H]2C
active: Potency [1] 2.11 µM | Potency [2] 7.5 µM | Potency [9] 2.39 µM | Potency [10] 4.77 µM | Potency [11] 6.68 µM | Potency [12] 2.37 µM | Potency [14] 10.7 µM | Potency (Aromatase (Homo sapiens)) 3.35 µM | Potency [16] 5.96 µM | Potency [17] 5.96 µM
inactive: Potency [3] | outcome [4] | Potency [5] | outcome [6] | Potency [7] | Potency [8] | Potency [18] | max activation [19] -24.3%

CC(C)(C)c1ccc(O)cc1
inactive: Potency [3] | outcome [4] | Potency [5] | outcome [6] | Potency [7] | Potency [8] | Potency [18]

O=C(CCl)c1ccc(Oc2ccc(C(=O)CCl)cc2)cc1
inactive: Potency [1] | Potency [2] | Potency [3] | outcome [4] | Potency [5] | outcome [6] | Potency [7] | Potency [8] | Potency [9] | Potency [10] | Potency [11] | Potency [12] | Potency [13] | Potency [14] | Potency [15] | Potency (Aromatase (Homo sapiens)) | Potency [16] | Potency [17] | Potency [18] | max activation [19] 7.38%
